Screening results from PubChem.
This is a sample that favours compounds with a hit; in the whole collection about 4.1% have one here.
IDE cell inh: inhibits human insulin-degrading enzyme in HEK cells; P14735; FAbetaB cleavage, fluorescence polarization; inhibition, % at 5.59 µM; 320,000 compounds, 0.41% hits;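 active = percent inhibition above the average of all tested compounds plus 3 SD, set per screening campaign, cut at about 16% in these data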;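 note: IDE supplied by intact live HEK cells; FP after avidin binding of uncleaved biotin substrate so inhibition keeps polarization high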
Target sequence (P14735 whole entry, looked up): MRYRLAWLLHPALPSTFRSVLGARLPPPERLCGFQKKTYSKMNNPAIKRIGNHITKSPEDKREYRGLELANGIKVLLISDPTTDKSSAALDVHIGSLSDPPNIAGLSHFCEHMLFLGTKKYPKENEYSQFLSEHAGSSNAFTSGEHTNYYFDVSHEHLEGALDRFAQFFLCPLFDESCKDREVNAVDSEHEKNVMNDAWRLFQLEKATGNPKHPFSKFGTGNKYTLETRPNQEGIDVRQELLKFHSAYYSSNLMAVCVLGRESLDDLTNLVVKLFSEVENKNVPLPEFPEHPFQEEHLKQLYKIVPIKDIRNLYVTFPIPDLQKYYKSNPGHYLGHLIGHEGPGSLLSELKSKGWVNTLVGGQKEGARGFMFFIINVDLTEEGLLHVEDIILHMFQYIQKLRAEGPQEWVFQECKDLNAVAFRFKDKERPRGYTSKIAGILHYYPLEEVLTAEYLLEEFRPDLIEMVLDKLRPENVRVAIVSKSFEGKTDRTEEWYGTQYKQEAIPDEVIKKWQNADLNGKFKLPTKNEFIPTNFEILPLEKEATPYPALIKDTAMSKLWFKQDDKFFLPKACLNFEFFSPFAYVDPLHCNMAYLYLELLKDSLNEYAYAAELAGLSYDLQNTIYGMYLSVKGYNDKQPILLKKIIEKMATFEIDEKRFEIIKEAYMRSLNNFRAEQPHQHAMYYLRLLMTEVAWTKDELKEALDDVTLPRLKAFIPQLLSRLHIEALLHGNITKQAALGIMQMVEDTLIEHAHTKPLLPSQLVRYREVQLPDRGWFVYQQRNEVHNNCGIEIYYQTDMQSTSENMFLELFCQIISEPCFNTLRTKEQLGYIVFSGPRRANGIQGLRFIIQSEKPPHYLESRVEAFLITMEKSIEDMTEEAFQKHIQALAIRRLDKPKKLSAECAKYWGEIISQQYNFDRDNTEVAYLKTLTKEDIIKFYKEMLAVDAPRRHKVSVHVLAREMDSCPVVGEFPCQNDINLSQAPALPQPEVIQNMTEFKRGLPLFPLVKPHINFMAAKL
ALR inh: human ALR oxidase inhibition via reduced H2O2. P55789. purified ALR, DTT oxidation, H2O2 HRP-luminol luminescence. inhibition, % (test concentration not listed). 290,000 compounds, 3.8% hits. AID 485317;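 active = mean replicate inhibition above about 79%, with every replicate also reaching it, limit read from the data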
M18AAP inhibitor: blocks P. falciparum M18 aspartyl aminopeptidase; recombinant PfM18AAP, H-Glu-NHMec fluorogenic cleavage; inhibition, % at 7.35 µM; 290,000 compounds, 1.2% hits;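 active = inhibition above the campaign mean inhibition over all tested compounds plus 3 SD, cut at about 28% in these data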
PolyA inh: blocks polyadenylation in yeast reporter cells. S. cerevisiae SKY197-pL101 polyadenylation reporter, beta-gal luminescence; efflux-impaired pdr1/pdr3 knockout yeast; score 100 = 6 SD above DMSO. 300,000 compounds, 0.02% hits. activity score, % at 12 µM. AID 1875;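 active = lowest replicate activity score at least 50, where 100 means six control SD above control mean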;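 note: yeast exposed to compound for 9 h at 30 °C; higher score means more reporter readthrough which indicates perturbed polyadenylation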
IDE cell activ: boosts human insulin-degrading enzyme activity in HEK cells; P14735; FAbeta-B cleavage, fluorescence polarization; 0% vehicle, 100% cell-free pure enzyme wells; activation, % at 5.96 µM; 340,000 compounds, 0.073% hits;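 active = activation above the mean of all tested compounds plus 3 SD, set per screening campaign, cut at about 17% in these data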
CaV13 FRET inh: Primary screen for inhibitors of IQ motif and Ca2+-dependent inactivation inhibitor domain binding in CACNA1D, Förster resonance energy transfer in living cells, … | HEK cells, CFP/YFP FRET ICDI-IQ, plate reader, 10 min; percent FRET-ratio fall versus neutral wells | inhibition, % at 12.3 µM | 340,000 compounds, 0.098% hits;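 active = mean replicate inhibition of at least 30% and at least 1% of replicates passing that level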
Hits are given with their value.

Results for CNC(=O)NNC(=O)c1csc(-c2ccc(C(F)(F)F)cc2Cl)n1 ?
IDE cell inh: inactive; ALR inh: inactive; M18AAP inhibitor: inactive; PolyA inh: inactive; CaV13 FRET inh: inactive

Results for c1ccc(Nc2nc(N3CCCC3)nc(N3CCCC3)n2)cc1 ?
IDE cell inh: inactive; ALR inh: inactive; M18AAP inhibitor: inactive; PolyA inh: inactive; IDE cell activ: inactive; CaV13 FRET inh: inactive

How did CC(=O)c1sc2nc(C)cc(C)c2c1N do in these assays?
IDE cell inh: inactive; M18AAP inhibitor: inactive; PolyA inh: inactive; IDE cell activ: inactive; CaV13 FRET inh: inactive

What do the screens show for `COc1ccc2[nH]c3c(c2c1)CCN1C(=O)C(CC(=O)NCc2ccco2)C[C@H](C(=O)N(C(C)C)C(C)C)[C@@]31C` (some centres undefined)?
IDE cell activ: inactive; CaV13 FRET inh: inactive

How did CC(=O)N1CCN(c2ccccc2NC(=O)c2ccc(Br)o2)CC1 do in these assays?
IDE cell inh: inactive; M18AAP inhibitor: inactive; PolyA inh: inactive; IDE cell activ: inactive

What do the screens show for `Cc1ccc(NC(=O)c2cc(NC(=O)c3ccccc3C(=O)O)ccc2N2CCCCC2)cc1`?
IDE cell inh: inactive; ALR inh: 98.6; M18AAP inhibitor: inactive; PolyA inh: inactive; IDE cell activ: inactive; CaV13 FRET inh: inactive

How did CCOCCCNc1nc2nc3ccc(C)cn3c(=O)c2cc1C(=O)NCC1CCCO1 (centres undefined) do in these assays?
IDE cell inh: inactive; M18AAP inhibitor: inactive; PolyA inh: inactive; IDE cell activ: inactive; CaV13 FRET inh: active

What do the screens show for `COc1ccc(CCC(C)Nc2ccc(F)cc2)cc1` (centres undefined)?
IDE cell inh: inactive; ALR inh: 98; M18AAP inhibitor: inactive; PolyA inh: inactive; IDE cell activ: inactive; CaV13 FRET inh: inactive

What do the screens show for `CC1(C)CC2CC(C)(CN2Cc2c(O)ccc3ccccc23)C1` (centres undefined)?
IDE cell inh: inactive; ALR inh: 94.6; M18AAP inhibitor: inactive; PolyA inh: inactive; IDE cell activ: inactive; CaV13 FRET inh: inactive

What do the screens show for `CC(=O)Nc1ccc(-c2csc(N/N=C\c3ccncc3)n2)cc1`?
IDE cell inh: inactive; ALR inh: 99; M18AAP inhibitor: inactive; PolyA inh: inactive; CaV13 FRET inh: inactive

What do the screens show for `COc1ccccc1NC(=S)NNC(=O)c1cc(C)nn1C`?
IDE cell inh: inactive; ALR inh: inconclusive; M18AAP inhibitor: inactive; PolyA inh: inactive; IDE cell activ: inactive; CaV13 FRET inh: inactive

Results for CCc1ccc(NC(=O)N2CCCCCC2)cc1 ?
IDE cell inh: inactive; ALR inh: inactive; M18AAP inhibitor: inactive; PolyA inh: inactive; IDE cell activ: inactive; CaV13 FRET inh: inactive

What do the screens show for `CCCCn1c(NCc2ccc3c(c2)OCO3)nc2ccccc21`?
IDE cell inh: inactive; ALR inh: 92; M18AAP inhibitor: inactive; PolyA inh: inactive; IDE cell activ: inactive

Results for O=c1[nH]c2ccccc2nc1Cc1ccc([N+](=O)[O-])cc1 ?
IDE cell inh: inactive; ALR inh: 95.4; M18AAP inhibitor: inactive; PolyA inh: inactive; IDE cell activ: inactive; CaV13 FRET inh: inactive

How did COc1ccc([N+](=O)[O-])cc1NC(=O)CSCc1cc(C)cc(C)c1 do in these assays?
IDE cell inh: inactive; ALR inh: inactive; M18AAP inhibitor: inactive; PolyA inh: inactive; IDE cell activ: inactive; CaV13 FRET inh: inactive

How did Cc1ccc(S(=O)(=O)NC(=O)C2(C)CCN2C(=O)c2cccc(F)c2)cc1 (centres undefined) do in these assays?
CaV13 FRET inh: inactive

Results for COc1ccccc1NS(=O)(=O)c1cc([N+](=O)[O-])ccc1N/N=C/c1c[nH]c2ccccc12 ?
IDE cell inh: inactive; ALR inh: 98.8; M18AAP inhibitor: inactive; PolyA inh: inactive; IDE cell activ: inactive; CaV13 FRET inh: inactive

How did COc1cc(/C=C/C(=O)c2ccc(F)cc2)cc(OC)c1OC do in these assays?
IDE cell inh: inactive; ALR inh: 96.6; M18AAP inhibitor: inactive; PolyA inh: inactive; IDE cell activ: inactive; CaV13 FRET inh: inactive

How did COc1ccccc1N1CCN(CC(=O)N2N=CCC2c2ccccc2)CC1 (centres undefined) do in these assays?
IDE cell inh: inactive; ALR inh: inactive; M18AAP inhibitor: inactive; PolyA inh: inactive; IDE cell activ: inactive; CaV13 FRET inh: inactive

What do the screens show for `COc1ccc(N2CCN(C(=O)CN(C)S(=O)(=O)c3cnc[nH]3)CC2)cc1`?
IDE cell inh: inactive; ALR inh: 87.3; M18AAP inhibitor: inactive; PolyA inh: inactive; IDE cell activ: inactive; CaV13 FRET inh: inactive

Results for CCc1nnc(SCC(=O)Nc2ccccc2Cl)nc1CC ?
IDE cell inh: inactive; ALR inh: 98; M18AAP inhibitor: inactive; PolyA inh: inactive; IDE cell activ: inactive; CaV13 FRET inh: inactive

How did COc1ccc(NC(=O)NS(=O)(=O)c2ccc(C)cc2)cn1 do in these assays?
ALR inh: inactive; M18AAP inhibitor: inactive; PolyA inh: inactive; IDE cell activ: 30.1; CaV13 FRET inh: inactive

What do the screens show for `Cc1ccc2c(CN3CCN(c4ccccc4F)CC3)cc(=O)oc2c1`?
CaV13 FRET inh: inactive

How did CCN(CC)c1ccc(/C=N/NC(=O)c2ccc3nc[nH]c3c2)c(O)c1 do in these assays?
IDE cell inh: inactive; ALR inh: 97; M18AAP inhibitor: inactive; PolyA inh: inactive; IDE cell activ: inactive

Results for CCN(CC)CCCCN1c2ccccc2Sc2ccccc21 ?
IDE cell inh: inactive; ALR inh: 99; M18AAP inhibitor: inactive; PolyA inh: inactive; IDE cell activ: inactive; CaV13 FRET inh: inactive

What do the screens show for `COc1cccc(CN(C)C(=O)c2ccccc2SCC(=O)N2CCCC2)c1`?
IDE cell inh: inactive; ALR inh: inactive; PolyA inh: inactive; IDE cell activ: inactive; CaV13 FRET inh: inactive

Results for CCCCc1c(O)nc(SCC(=O)N2CCOCC2)n(-c2ccccc2OC)c1=O ?
IDE cell inh: inactive; ALR inh: inactive; M18AAP inhibitor: inactive; PolyA inh: inactive; IDE cell activ: inactive; CaV13 FRET inh: inactive

How did N#CC1=C(N)n2c(s/c(=C\c3ccco3)c2=O)=C(C#N)C1c1ccco1 (centres undefined) do in these assays?
IDE cell inh: inactive; ALR inh: inactive; M18AAP inhibitor: inactive; PolyA inh: inactive; IDE cell activ: inactive; CaV13 FRET inh: inactive

Results for O=C(Cc1cccs1)Nc1cccc(-c2nc3cc4ccccc4cc3[nH]2)c1 ?
IDE cell inh: inactive; ALR inh: inactive; M18AAP inhibitor: inactive; PolyA inh: inactive; IDE cell activ: inactive; CaV13 FRET inh: inactive

How did CCC1CCCCN1CCCNC(=O)c1nn(C)c2c1CS(=O)(=O)c1ccccc1-2 (centres undefined) do in these assays?
IDE cell inh: inactive; ALR inh: inactive; M18AAP inhibitor: inactive; PolyA inh: inactive; IDE cell activ: inactive; CaV13 FRET inh: inactive

How did C=CCNc1ccc2c(c1)OC[C@H](CC(C)C)NS2(=O)=O do in these assays?
CaV13 FRET inh: inactive

What do the screens show for `COc1ccc(Cn2c(SCc3ccc(C)cc3)nc3cc(OC)c(OC)cc3c2=N)cc1Cl`?
IDE cell inh: inactive; ALR inh: inactive; M18AAP inhibitor: inactive; PolyA inh: inactive; IDE cell activ: 19.9; CaV13 FRET inh: inactive
